These results are taken from ChEMBL document CHEMBL3988442, “University of Dundee, Small-Polar-MMV Screening Library” (2021).

For some of these results: Entries with a potency or affinity are not part of this list.

Holding throughout (design): scale not given: direction of the effect not stated beside the values
The target of test [1] is Protein translocase subunit SecA (Escherichia coli (strain K12)) (UniProt P10408). The test can be described thus: Assay to Identify E. coli SecA ATPase Inhibitors. The class given is functional. Particulars: 30 µM.
Chain of Protein translocase subunit SecA (Escherichia coli (strain K12)) (P10408 whole entry): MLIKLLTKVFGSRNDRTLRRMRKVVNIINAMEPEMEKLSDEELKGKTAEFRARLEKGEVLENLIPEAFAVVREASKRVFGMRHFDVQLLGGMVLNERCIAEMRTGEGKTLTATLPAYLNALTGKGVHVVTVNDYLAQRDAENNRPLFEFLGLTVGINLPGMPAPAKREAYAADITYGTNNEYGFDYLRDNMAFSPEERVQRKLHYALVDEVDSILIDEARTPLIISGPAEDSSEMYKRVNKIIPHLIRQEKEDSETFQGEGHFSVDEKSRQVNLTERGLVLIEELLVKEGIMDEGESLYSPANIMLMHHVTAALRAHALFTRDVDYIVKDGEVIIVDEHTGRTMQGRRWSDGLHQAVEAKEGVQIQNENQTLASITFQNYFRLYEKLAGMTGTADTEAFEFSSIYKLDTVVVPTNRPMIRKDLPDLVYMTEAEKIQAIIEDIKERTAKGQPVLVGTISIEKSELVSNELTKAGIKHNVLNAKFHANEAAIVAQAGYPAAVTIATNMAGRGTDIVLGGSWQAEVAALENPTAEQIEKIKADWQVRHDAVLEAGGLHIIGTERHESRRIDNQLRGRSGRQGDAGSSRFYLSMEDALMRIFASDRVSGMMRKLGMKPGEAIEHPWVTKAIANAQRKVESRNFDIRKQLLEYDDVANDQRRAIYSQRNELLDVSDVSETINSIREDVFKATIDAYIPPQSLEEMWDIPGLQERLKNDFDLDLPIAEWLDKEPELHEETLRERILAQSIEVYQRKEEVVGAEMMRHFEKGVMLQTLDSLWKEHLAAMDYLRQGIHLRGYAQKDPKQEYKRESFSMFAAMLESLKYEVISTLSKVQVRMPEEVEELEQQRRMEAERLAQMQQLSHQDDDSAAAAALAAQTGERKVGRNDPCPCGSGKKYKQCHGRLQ
Test [2] has as its target T1, Ubiquitin-activating enzyme e1, putative (Leishmania donovani (strain BPK282A1)) (UniProt E9BSI1).
T1 sequence (whole entry): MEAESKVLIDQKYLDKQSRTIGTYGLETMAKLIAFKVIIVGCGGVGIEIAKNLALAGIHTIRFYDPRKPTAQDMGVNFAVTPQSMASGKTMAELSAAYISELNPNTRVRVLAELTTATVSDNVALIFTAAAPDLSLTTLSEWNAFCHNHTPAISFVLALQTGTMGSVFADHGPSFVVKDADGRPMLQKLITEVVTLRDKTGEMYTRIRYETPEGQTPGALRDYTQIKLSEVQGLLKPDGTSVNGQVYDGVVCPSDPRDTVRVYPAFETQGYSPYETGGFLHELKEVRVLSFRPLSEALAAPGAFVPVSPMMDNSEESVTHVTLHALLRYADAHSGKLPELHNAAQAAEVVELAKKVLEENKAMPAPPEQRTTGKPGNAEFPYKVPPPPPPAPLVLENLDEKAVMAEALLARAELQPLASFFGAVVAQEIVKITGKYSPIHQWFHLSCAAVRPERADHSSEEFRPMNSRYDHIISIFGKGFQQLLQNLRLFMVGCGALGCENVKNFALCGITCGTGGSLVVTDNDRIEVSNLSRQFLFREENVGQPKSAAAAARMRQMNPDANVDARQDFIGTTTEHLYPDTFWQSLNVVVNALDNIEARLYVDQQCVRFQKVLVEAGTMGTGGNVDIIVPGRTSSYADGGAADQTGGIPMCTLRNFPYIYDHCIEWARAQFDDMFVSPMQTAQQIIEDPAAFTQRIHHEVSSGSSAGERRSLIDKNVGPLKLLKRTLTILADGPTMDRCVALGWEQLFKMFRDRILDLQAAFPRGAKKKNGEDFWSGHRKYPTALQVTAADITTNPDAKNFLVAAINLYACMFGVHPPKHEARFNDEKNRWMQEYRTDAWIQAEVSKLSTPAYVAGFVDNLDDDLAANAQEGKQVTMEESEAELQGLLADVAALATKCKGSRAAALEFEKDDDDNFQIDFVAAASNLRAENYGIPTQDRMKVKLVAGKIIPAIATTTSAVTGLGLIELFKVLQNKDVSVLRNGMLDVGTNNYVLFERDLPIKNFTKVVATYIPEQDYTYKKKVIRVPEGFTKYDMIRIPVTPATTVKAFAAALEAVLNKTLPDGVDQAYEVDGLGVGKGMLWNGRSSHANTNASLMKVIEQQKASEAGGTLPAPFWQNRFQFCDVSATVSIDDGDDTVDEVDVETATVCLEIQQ
The test is described as follows: Leishmania donovani Ubiquitin Activating Enzyme (LdE1). The class given is functional. Particulars: 30 µM.

The target of test [3] is AMP-activated protein kinase, AMPK (Homo sapiens) (UniProt P54646+O43741+P54619+Q9UGJ0+Q9Y478+Q13131+Q9UGI9). The test is described as follows: AMP-dependent Kinase enzyme assay. An in vitro enzyme assay that detects ADP turnover that is directly proportional to AMPK activity. This uses naive AMPK that is activated during the assay with MK-8722. Type of test: functional. Particulars: 30 µM.

Test [4] concerns the target Sialic acid-binding Ig-like lectin 9 (Homo sapiens) (UniProt Q9Y336). The test can be described thus: Hs-Siglec9 ALPHAscreen SOP 20170721. Conditions: 10 µM. On the technique in general: Alpha assays give light when donor and acceptor beads are brought close together.
In test [5] the test system is Trypanosoma cruzi. The test is described as follows: Trypanosoma cruzi phosphomannomutase and mannose-1-phosphate guanylyltransferase assay. The class given is functional. Particulars: 10 µM.
Test [6] addresses T2, Arginase-2, mitochondrial (Homo sapiens) (UniProt P78540).
T2 sequence (whole entry): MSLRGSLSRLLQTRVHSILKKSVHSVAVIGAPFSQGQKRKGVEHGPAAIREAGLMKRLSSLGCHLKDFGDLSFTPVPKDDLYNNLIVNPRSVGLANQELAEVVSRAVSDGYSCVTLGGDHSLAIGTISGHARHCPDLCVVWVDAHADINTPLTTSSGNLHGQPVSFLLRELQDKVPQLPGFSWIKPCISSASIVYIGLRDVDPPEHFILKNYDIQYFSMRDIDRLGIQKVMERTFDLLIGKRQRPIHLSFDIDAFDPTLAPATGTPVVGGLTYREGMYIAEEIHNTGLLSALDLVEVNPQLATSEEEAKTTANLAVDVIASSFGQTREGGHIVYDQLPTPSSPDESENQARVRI
The test can be described thus: in vitro enzyme assay to detect the production of urea directly proportional to the activity of Arginase II. Further: in the data most compounds retested in dose-response had high values. Particulars: 33.3 µM. Type of test: functional.

The target in test [7] is T3, Proteasome subunit beta (Trypanosoma cruzi) (UniProt O96673).
T3 sequence (whole entry): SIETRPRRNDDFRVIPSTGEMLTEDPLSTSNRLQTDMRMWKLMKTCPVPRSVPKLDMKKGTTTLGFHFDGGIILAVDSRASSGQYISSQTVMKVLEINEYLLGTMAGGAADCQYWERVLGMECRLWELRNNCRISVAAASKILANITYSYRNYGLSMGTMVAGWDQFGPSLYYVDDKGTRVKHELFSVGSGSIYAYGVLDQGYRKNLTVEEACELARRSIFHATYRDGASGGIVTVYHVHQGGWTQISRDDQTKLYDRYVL
The test is described as follows: Trypanosoma cruzi proteasome chymotrypsin-like activity (TcProtChymo) assay. Further: in the data most compounds retested in dose-response had high values. The class given is functional. Conditions: 9.37 µM.

Test [8] is filed under the species Homo sapiens. The test can be described thus: To identify inhibition of the IFN signalling (Jak-Stat) pathway via expression of an eGFP reporter gene under the control of an IFN-stimulated response element (ISRE) containing MxA promoter. Type of test: functional. Particulars: 30 µM.
Test [9] has as its target T4, Tyrosyl-tRNA synthetase, putative (Trypanosoma cruzi (strain CL Brener)) (UniProt Q4DSP6).
T4 sequence (whole entry): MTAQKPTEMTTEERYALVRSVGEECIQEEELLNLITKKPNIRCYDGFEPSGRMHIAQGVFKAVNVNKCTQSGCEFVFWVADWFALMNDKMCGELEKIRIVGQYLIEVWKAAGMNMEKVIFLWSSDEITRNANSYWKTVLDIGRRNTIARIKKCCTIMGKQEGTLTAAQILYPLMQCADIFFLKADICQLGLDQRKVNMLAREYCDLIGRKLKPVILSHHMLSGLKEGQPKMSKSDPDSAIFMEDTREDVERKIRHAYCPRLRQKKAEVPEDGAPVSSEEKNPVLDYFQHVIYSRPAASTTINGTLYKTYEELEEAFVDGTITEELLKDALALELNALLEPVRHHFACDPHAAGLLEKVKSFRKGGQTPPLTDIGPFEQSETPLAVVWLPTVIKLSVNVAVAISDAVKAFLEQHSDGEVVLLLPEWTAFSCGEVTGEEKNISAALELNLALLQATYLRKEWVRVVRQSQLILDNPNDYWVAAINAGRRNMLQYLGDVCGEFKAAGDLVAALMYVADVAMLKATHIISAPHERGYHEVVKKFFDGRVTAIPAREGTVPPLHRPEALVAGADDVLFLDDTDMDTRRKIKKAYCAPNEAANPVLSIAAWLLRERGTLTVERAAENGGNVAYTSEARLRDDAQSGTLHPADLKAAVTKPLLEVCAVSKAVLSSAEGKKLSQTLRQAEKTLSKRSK
The test is described as follows: Trypanosoma cruzi tyrosyl tRNA synthetase (TcYRS) _High Tyrosine SOP. Further: in the data most compounds retested in dose-response had high values. The class given is functional. Particulars: 30 µM.

Test [10] concerns the target T4, Tyrosyl-tRNA synthetase, putative (Trypanosoma cruzi (strain CL Brener)). The test can be described thus: Trypanosoma cruzi tyrosyl tRNA synthetase (TcYRS) SOP. Type of test: functional. Conditions: 30 µM.
Test [11] addresses Chromo domain-containing protein 1 (Saccharomyces cerevisiae (strain ATCC 204508 / S288c) (Baker's yeast)) (UniProt P32657). The test can be described thus: ScCHD-1 Enzyme Inhibition Assay. Further: in the data most compounds retested in dose-response had high values. Particulars: 30 µM. Type of test: functional.

Chain of Sialic acid-binding Ig-like lectin 9 (Homo sapiens) (Q9Y336 whole entry): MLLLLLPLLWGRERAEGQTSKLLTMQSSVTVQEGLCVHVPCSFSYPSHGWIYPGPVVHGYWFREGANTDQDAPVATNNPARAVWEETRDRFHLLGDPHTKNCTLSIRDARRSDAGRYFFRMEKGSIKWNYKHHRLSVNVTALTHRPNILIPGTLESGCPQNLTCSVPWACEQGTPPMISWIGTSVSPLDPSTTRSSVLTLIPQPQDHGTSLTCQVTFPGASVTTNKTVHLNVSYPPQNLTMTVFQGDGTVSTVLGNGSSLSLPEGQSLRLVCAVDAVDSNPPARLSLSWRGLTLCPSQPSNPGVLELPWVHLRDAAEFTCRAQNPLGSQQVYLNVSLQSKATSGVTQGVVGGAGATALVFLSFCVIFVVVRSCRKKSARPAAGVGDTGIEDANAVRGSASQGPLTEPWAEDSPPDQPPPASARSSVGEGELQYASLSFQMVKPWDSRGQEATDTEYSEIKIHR
Chain of Chromo domain-containing protein 1 (Saccharomyces cerevisiae (strain ATCC 204508 / S288c) (Baker's yeast)) (P32657 whole entry, the tested form may be a part): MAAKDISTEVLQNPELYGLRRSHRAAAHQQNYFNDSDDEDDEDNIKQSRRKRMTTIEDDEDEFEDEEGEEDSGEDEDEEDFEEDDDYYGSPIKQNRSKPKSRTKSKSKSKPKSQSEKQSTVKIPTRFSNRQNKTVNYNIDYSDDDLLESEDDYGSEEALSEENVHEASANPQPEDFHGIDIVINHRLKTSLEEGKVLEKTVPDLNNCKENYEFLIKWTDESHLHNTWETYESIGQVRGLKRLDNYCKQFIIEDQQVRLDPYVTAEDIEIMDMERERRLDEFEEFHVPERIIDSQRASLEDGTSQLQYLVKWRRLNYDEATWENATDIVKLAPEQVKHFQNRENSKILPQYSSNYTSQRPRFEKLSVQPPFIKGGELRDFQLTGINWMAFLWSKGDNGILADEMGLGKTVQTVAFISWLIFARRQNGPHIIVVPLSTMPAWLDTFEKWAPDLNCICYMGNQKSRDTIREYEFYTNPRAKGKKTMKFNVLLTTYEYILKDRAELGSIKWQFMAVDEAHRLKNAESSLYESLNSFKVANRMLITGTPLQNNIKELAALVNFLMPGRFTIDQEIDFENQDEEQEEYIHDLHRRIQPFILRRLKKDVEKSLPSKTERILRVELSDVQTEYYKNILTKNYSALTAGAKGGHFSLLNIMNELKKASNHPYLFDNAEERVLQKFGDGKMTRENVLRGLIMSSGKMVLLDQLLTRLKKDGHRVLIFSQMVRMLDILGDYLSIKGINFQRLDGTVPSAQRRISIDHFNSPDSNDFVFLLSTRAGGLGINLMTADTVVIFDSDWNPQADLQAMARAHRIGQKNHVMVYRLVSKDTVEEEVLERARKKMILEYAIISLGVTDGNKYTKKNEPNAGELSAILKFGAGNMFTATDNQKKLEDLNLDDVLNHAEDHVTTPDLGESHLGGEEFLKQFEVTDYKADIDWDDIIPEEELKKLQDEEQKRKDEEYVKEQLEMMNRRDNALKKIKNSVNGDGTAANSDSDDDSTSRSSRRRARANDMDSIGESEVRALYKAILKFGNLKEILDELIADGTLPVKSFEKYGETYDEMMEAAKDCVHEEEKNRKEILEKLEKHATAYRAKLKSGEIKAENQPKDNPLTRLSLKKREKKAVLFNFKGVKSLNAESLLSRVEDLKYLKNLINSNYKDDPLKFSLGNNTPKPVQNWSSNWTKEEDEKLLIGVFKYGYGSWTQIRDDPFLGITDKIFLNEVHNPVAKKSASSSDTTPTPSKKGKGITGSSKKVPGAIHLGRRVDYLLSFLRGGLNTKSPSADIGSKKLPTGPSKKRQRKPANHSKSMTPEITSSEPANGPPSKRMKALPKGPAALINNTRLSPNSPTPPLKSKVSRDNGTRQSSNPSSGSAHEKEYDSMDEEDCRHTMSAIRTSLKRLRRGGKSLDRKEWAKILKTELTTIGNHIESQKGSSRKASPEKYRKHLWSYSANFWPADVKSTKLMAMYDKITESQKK

On to `CC(C)c1cc(NC(=O)c2ccc(C(=O)NC(C)(C)C)cc2)[nH]n1`, for which the Percent Effect in test [1] was -6.52%; in [2], 23.4%; in test [3], 112%; in [4], -4.38%; in [5], -3%; in test [6], 0.712%. In addition, the Percent Effect in test [7] is 0.169%; in test [8] it was 53%; in test [9], 6.8%; in [10], 24.4%; in [11] it was -4.07%.

Turning to `Cc1nccnc1CN1CCC2(CCCN(C3CCOCC3)C2=O)C1` (stereo unspecified), the Percent Effect was -2.05% in [1]; -2.74% in test [2]; -4.08% in test [3]; 1.19% in [4]; 2.98% in test [5]; -2.79% in test [6]. Also, the Percent Effect in test [7] amounted to 12.8%; in test [8], 13.9%; in [9], 5.21%; in test [10], 6.17%; in test [11], 0.026%.

As for `O=C1CC[C@H]2CN(Cc3ccc(Cl)s3)CC[C@H]2N1CCc1c[nH]cn1`, the Percent Effect in test [1] is -2.35%; in test [2], 5.48%; in test [3], 2.32%; in test [4] it was 10.8%; in [5] it was 4.37%; in test [6], -1.6%. The Percent Effect in test [7] is 11.9%; in test [8], 34.2%; in test [9], 3.12%; in test [10], 8.64%; in test [11], -0.239%.

Take `Cc1noc(C)c1CNC(=O)N1CCN(Cc2cscn2)CC1`: the Percent Effect in [1] is -5.7%; in test [2] it was 15.8%; in test [3], -5.03%; in test [4], 9.82%; in test [5], 5.45%; in [6], 0.766%. In addition, the Percent Effect is 3.51% in test [7]; -2.83% in [8]; 6.37% in test [9]; 17.1% in test [10]; -14.9% in [11].

`N#Cc1ccccc1N1CCCN(C(=O)CCc2nccs2)CC1`: the Percent Effect in test [1] is -2.01%; in test [2], 12.7%; in test [3], -0.172%; in test [4] it was 4.85%; in test [5], -4.25%; in test [6] it was 5.7%. Also, the Percent Effect in test [7] was 3.36%; in test [8], 17.5%; in test [9], 3.45%; in test [10], 11.4%; in test [11] it was -6.41%.

As for `Cc1cnn(CC2CCCN2CCc2nc3ccccc3c(=O)[nH]2)c1` (stereo unspecified), the Percent Effect in test [1] was -3.81%; in test [2], 10.1%; in test [3], -7.83%; in test [4], 11.2%; in test [5], 6.89%; in [6], 4.56%. In addition, the Percent Effect is -1.06% in [7]; 15.8% in test [8]; 3.45% in [9]; 16.5% in test [10]; -5.27% in test [11].

As to `CCOC(C)c1nc(CN2CCN(c3nccc(C)n3)CC2)cs1` (stereo unspecified), the Percent Effect in test [1] is -1.18%; in test [2] it was 0%; in test [3], -0.85%; in test [4], -1.42%; in [5] it was 0.386%; in [6], -0.476%. For the same compound, the Percent Effect in test [7] is 10.2%; in [8] it was -0.937%; in test [9], -3.7%; in test [10] it was 2.44%; in test [11], -2.47%.

For `Cc1ccc(CNCC2CCc3nnc(C(C)C)n3C2)s1` (stereo unspecified), the Percent Effect in test [1] is -1.99%; in test [2], -1.39%; in [3] it was -8.87%; in test [4] it was -3.91%; in [5], -1.46%; in test [6], -3.97%. Also, the Percent Effect is 4.56% in test [7]; -6.98% in [8]; 1.05% in test [9]; 0% in test [10]; -1.15% in test [11].

In the case of `COc1cc(CNCc2ccc(C(C)O)cc2)cc2c1OCO2` (stereo unspecified), the Percent Effect in test [1] is -4.95%; in [2] it was 18.9%; in test [3], 2.1%; in [4], 10.4%; in test [5], 8.45%; in [6], 0.185%. Moreover, the Percent Effect in [7] is 20.8%; in [8] it was 15.6%; in [9], 9.9%; in test [10] it was 28.1%; in test [11], -9.5%.

`Cc1ccc(N2CCN(C(=O)COc3ccccc3)CC2)nn1`: the Percent Effect is -2.94% in [1]; 8.22% in test [2]; 6.52% in test [3]; -4.33% in test [4]; -3.92% in [5]; -0.909% in [6]. The Percent Effect in test [7] is 10.8%; in [8] it was 13.2%; in test [9], 5.38%; in test [10] it was 17.5%; in test [11], -6.41%.

Take `O=C1CCSCC(C(=O)N2CCOCC2)N1` (stereo unspecified): the Percent Effect is -5.1% in test [1]; 2.74% in test [2]; -1.73% in [3]; -8.51% in test [4]; -2.74% in test [5]; -0.455% in [6]. Besides, the Percent Effect was determined as 5.5% in test [7]; 16% in test [8]; 2.15% in test [9]; 7.5% in [10]; 0.585% in test [11].
